Measured values: paper PMC11006913
Substitutions are numbered along the chain they refer to.

Each sequence was assayed against T1, SIX6 (Homo sapiens, UniProt O95475 114-200, T165G) (assay: PBM; 200 nM protein, PBS). Conditions: dsDNA, one strand shown.
T1 sequence: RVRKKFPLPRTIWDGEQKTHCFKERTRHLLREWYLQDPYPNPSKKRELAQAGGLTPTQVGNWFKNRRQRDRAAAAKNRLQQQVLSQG

GGTGACAC was tested. Which binding signal did it give?
Its binding signal is 10.4 upbm affinity estimate (log intensity, higher = more binding, comparable within an allelic series).

With CATGACAC as the sequence, how does the binding signal read?
Its binding signal is 10.7 upbm affinity estimate (log intensity, higher = more binding, comparable within an allelic series).

How did the binding signal turn out when GACACCTA was run?
Its binding signal is 10.6 upbm affinity estimate (log intensity, higher = more binding, comparable within an allelic series).

How did the binding signal turn out when AGGTGTAA was run?
The binding signal was 10.5 upbm affinity estimate (log intensity, higher = more binding, comparable within an allelic series).

ACGACACC was tested. Which binding signal did it give?
Its binding signal is 10.6 upbm affinity estimate (log intensity, higher = more binding, comparable within an allelic series).

With AGGTGTGA as the sequence, how does the binding signal read?
The binding signal was 10.5 upbm affinity estimate (log intensity, higher = more binding, comparable within an allelic series).

AGACACCC was tested. Which binding signal did it give?
The binding signal was 10.5 upbm affinity estimate (log intensity, higher = more binding, comparable within an allelic series).

For GACACCTC, which binding signal is on record?
The binding signal was 10.4 upbm affinity estimate (log intensity, higher = more binding, comparable within an allelic series).

Which binding signal does the source give for CCGACACC here?
The binding signal was 10.4 upbm affinity estimate (log intensity, higher = more binding, comparable within an allelic series).

Which binding signal does the source give for CGACACCC here?
Its binding signal is 10.5 upbm affinity estimate (log intensity, higher = more binding, comparable within an allelic series).

Which binding signal does the source give for AAGTGTCA here?
The binding signal was 10.5 upbm affinity estimate (log intensity, higher = more binding, comparable within an allelic series).

With AAGACACC as the sequence, how does the binding signal read?
Its binding signal is 10.6 upbm affinity estimate (log intensity, higher = more binding, comparable within an allelic series).

CTGGTGTC was tested. Which binding signal did it give?
The binding signal was 10.6 upbm affinity estimate (log intensity, higher = more binding, comparable within an allelic series).

TCATATCA was tested. Which binding signal did it give?
The binding signal was 11.2 upbm affinity estimate (log intensity, higher = more binding, comparable within an allelic series).

How did the binding signal turn out when GGTGTAAC was run?
Its binding signal is 10.4 upbm affinity estimate (log intensity, higher = more binding, comparable within an allelic series).

ACACCACC was tested. Which binding signal did it give?
The binding signal was 10.3 upbm affinity estimate (log intensity, higher = more binding, comparable within an allelic series).

For AGGTGTCG, which binding signal is on record?
The binding signal was 10.5 upbm affinity estimate (log intensity, higher = more binding, comparable within an allelic series).

How did the binding signal turn out when ATTACACC was run?
Its binding signal is 10.7 upbm affinity estimate (log intensity, higher = more binding, comparable within an allelic series).

How did the binding signal turn out when AGTGACAC was run?
Its binding signal is 10.6 upbm affinity estimate (log intensity, higher = more binding, comparable within an allelic series).

The sequences below were run against HESX1 (Homo sapiens, UniProt Q9UBX0 95-180) (assay: PBM; 200 nM protein, PBS). Conditions: dsDNA, one strand shown.
Chain of HESX1 (Q9UBX0 95-180): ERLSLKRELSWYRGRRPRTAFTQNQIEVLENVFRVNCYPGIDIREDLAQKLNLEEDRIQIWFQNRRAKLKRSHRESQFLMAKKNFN

TAACTTGA was tested. Which binding signal did it give?
The binding signal was 7.21 upbm affinity estimate (log intensity, higher = more binding, comparable within an allelic series).

For GGTTATGA, which binding signal is on record?
The binding signal was 7.26 upbm affinity estimate (log intensity, higher = more binding, comparable within an allelic series).

How did the binding signal turn out when ACGATCAA was run?
Its binding signal is 7.32 upbm affinity estimate (log intensity, higher = more binding, comparable within an allelic series).

For GCATAAAC, which binding signal is on record?
The binding signal was 7.44 upbm affinity estimate (log intensity, higher = more binding, comparable within an allelic series).

How did the binding signal turn out when ATTTACGC was run?
The binding signal was 7.63 upbm affinity estimate (log intensity, higher = more binding, comparable within an allelic series).

With GAGAATGA as the sequence, how does the binding signal read?
The binding signal was 7.23 upbm affinity estimate (log intensity, higher = more binding, comparable within an allelic series).

Which binding signal does the source give for ATAACTGC here?
Its binding signal is 7.57 upbm affinity estimate (log intensity, higher = more binding, comparable within an allelic series).

For GAATTCTA, which binding signal is on record?
The binding signal was 6.97 upbm affinity estimate (log intensity, higher = more binding, comparable within an allelic series).

Which binding signal does the source give for AAGTAGAG here?
The binding signal was 7.4 upbm affinity estimate (log intensity, higher = more binding, comparable within an allelic series).

What follows are sequences tested against HOXA2 (Homo sapiens, UniProt O43364 129-215, R185T) (assay: PBM; 200 nM protein, PBS). Conditions: dsDNA, one strand shown.
Chain of HOXA2 (Homo sapiens, UniProt O43364 129-215, R185T) (O43364 129-215 R185T): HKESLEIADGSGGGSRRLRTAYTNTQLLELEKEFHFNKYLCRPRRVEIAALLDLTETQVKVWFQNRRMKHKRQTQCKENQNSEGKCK

GCTAATCA was tested. Which binding signal did it give?
The binding signal was 12.5 upbm affinity estimate (log intensity, higher = more binding, comparable within an allelic series).

With CCGCCGCA as the sequence, how does the binding signal read?
The binding signal was 7.15 upbm affinity estimate (log intensity, higher = more binding, comparable within an allelic series).

How did the binding signal turn out when CCCCCCCA was run?
Its binding signal is 7.25 upbm affinity estimate (log intensity, higher = more binding, comparable within an allelic series).

With GACCGCCC as the sequence, how does the binding signal read?
Its binding signal is 7.33 upbm affinity estimate (log intensity, higher = more binding, comparable within an allelic series).

How did the binding signal turn out when AATTTATG was run?
The binding signal was 10.1 upbm affinity estimate (log intensity, higher = more binding, comparable within an allelic series).

Which binding signal does the source give for CGTATTAC here?
Its binding signal is 9.06 upbm affinity estimate (log intensity, higher = more binding, comparable within an allelic series).

ATCAATAG was tested. Which binding signal did it give?
Its binding signal is 9.12 upbm affinity estimate (log intensity, higher = more binding, comparable within an allelic series).

Which binding signal does the source give for CGCCACGC here?
The binding signal was 7.14 upbm affinity estimate (log intensity, higher = more binding, comparable within an allelic series).

With CCGGTTCC as the sequence, how does the binding signal read?
Its binding signal is 6.98 upbm affinity estimate (log intensity, higher = more binding, comparable within an allelic series).

With GGTGATTA as the sequence, how does the binding signal read?
Its binding signal is 12.6 upbm affinity estimate (log intensity, higher = more binding, comparable within an allelic series).

With CTGGCTCC as the sequence, how does the binding signal read?
Its binding signal is 7.01 upbm affinity estimate (log intensity, higher = more binding, comparable within an allelic series).

CCCCCACG was tested. Which binding signal did it give?
Its binding signal is 6.91 upbm affinity estimate (log intensity, higher = more binding, comparable within an allelic series).

These sequences were tested against MSX2 (Homo sapiens, UniProt P35548 130-214, R199I) (assay: PBM; 200 nM protein, PBS). Conditions: dsDNA, one strand shown.
Chain of MSX2 (Homo sapiens, UniProt P35548 130-214, R199I) (P35548 130-214 R199I): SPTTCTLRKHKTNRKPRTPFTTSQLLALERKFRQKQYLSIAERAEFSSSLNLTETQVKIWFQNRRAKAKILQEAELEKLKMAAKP

With GCTAATCA as the sequence, how does the binding signal read?
Its binding signal is 11 upbm affinity estimate (log intensity, higher = more binding, comparable within an allelic series).

CCGCCGCA was tested. Which binding signal did it give?
Its binding signal is 9.56 upbm affinity estimate (log intensity, higher = more binding, comparable within an allelic series).

CGCCACGC was tested. Which binding signal did it give?
The binding signal was 9.28 upbm affinity estimate (log intensity, higher = more binding, comparable within an allelic series).

Which binding signal does the source give for CTGGCTCC here?
The binding signal was 9.47 upbm affinity estimate (log intensity, higher = more binding, comparable within an allelic series).

The sequences below were run against ALX3 (Homo sapiens, UniProt O95076 139-225, N203Q) (assay: PBM; 200 nM protein, PBS). Conditions: dsDNA, one strand shown.
Chain of ALX3 (Homo sapiens, UniProt O95076 139-225, N203Q) (O95076 139-225 N203Q): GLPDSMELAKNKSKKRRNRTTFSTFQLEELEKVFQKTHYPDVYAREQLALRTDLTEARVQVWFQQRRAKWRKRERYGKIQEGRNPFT

For CCCCCCCA, which binding signal is on record?
Its binding signal is 7.7 upbm affinity estimate (log intensity, higher = more binding, comparable within an allelic series).

Which binding signal does the source give for CGTATTAC here?
The binding signal was 8.19 upbm affinity estimate (log intensity, higher = more binding, comparable within an allelic series).

With CCGGTTCC as the sequence, how does the binding signal read?
The binding signal was 7.77 upbm affinity estimate (log intensity, higher = more binding, comparable within an allelic series).

The sequences below were run against T2, SIX6 (Homo sapiens, UniProt O95475 114-200, T165A) (assay: PBM; 200 nM protein, PBS). Conditions: dsDNA, one strand shown.
T2 sequence: T1 sequence with G52A

How did the binding signal turn out when GGTGACAC was run?
The binding signal was 10.4 upbm affinity estimate (log intensity, higher = more binding, comparable within an allelic series).

For GACACCTA, which binding signal is on record?
The binding signal was 10.5 upbm affinity estimate (log intensity, higher = more binding, comparable within an allelic series).

For ACGACACC, which binding signal is on record?
The binding signal was 10.6 upbm affinity estimate (log intensity, higher = more binding, comparable within an allelic series).

Which binding signal does the source give for CCGACACC here?
The binding signal was 10.3 upbm affinity estimate (log intensity, higher = more binding, comparable within an allelic series).

AAGTGTCA was tested. Which binding signal did it give?
The binding signal was 10.5 upbm affinity estimate (log intensity, higher = more binding, comparable within an allelic series).

Which binding signal does the source give for GGTGTAAC here?
Its binding signal is 10.4 upbm affinity estimate (log intensity, higher = more binding, comparable within an allelic series).

How did the binding signal turn out when AGGTGTCG was run?
The binding signal was 10.4 upbm affinity estimate (log intensity, higher = more binding, comparable within an allelic series).

For ATTACACC, which binding signal is on record?
Its binding signal is 10.7 upbm affinity estimate (log intensity, higher = more binding, comparable within an allelic series).

How did the binding signal turn out when AGTGACAC was run?
Its binding signal is 10.5 upbm affinity estimate (log intensity, higher = more binding, comparable within an allelic series).

These sequences were tested against HOXA2 (Homo sapiens, UniProt O43364 129-215, R185K) (assay: PBM; 200 nM protein, PBS). Conditions: dsDNA, one strand shown.
Chain of HOXA2 (Homo sapiens, UniProt O43364 129-215, R185K) (O43364 129-215 R185K): as the sequence (O43364 129-215 R185T) above, with T57K counted along it

Which binding signal does the source give for CCGCCGCA here?
The binding signal was 10.1 upbm affinity estimate (log intensity, higher = more binding, comparable within an allelic series).

Which binding signal does the source give for CCCCCCCA here?
The binding signal was 9.99 upbm affinity estimate (log intensity, higher = more binding, comparable within an allelic series).

Which binding signal does the source give for GACCGCCC here?
Its binding signal is 10.1 upbm affinity estimate (log intensity, higher = more binding, comparable within an allelic series).

AATTTATG was tested. Which binding signal did it give?
Its binding signal is 11.9 upbm affinity estimate (log intensity, higher = more binding, comparable within an allelic series).

CGCCACGC was tested. Which binding signal did it give?
Its binding signal is 10.1 upbm affinity estimate (log intensity, higher = more binding, comparable within an allelic series).

With CCGGTTCC as the sequence, how does the binding signal read?
Its binding signal is 10.1 upbm affinity estimate (log intensity, higher = more binding, comparable within an allelic series).

Which binding signal does the source give for GGTGATTA here?
The binding signal was 13.1 upbm affinity estimate (log intensity, higher = more binding, comparable within an allelic series).

For CTGGCTCC, which binding signal is on record?
Its binding signal is 10.3 upbm affinity estimate (log intensity, higher = more binding, comparable within an allelic series).

With CCCCCACG as the sequence, how does the binding signal read?
The binding signal was 9.95 upbm affinity estimate (log intensity, higher = more binding, comparable within an allelic series).

These sequences were tested against MSX2 (Homo sapiens, UniProt P35548 130-214) (assay: PBM; 200 nM protein, PBS). Conditions: dsDNA, one strand shown.
Chain of MSX2 (Homo sapiens, UniProt P35548 130-214) (P35548 130-214): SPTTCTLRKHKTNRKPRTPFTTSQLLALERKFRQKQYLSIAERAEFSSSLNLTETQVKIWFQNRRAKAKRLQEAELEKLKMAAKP

CCGCCGCA was tested. Which binding signal did it give?
Its binding signal is 9.59 upbm affinity estimate (log intensity, higher = more binding, comparable within an allelic series).

AAGTGTCA was tested. Which binding signal did it give?
Its binding signal is 10.6 upbm affinity estimate (log intensity, higher = more binding, comparable within an allelic series).

CGCCACGC was tested. Which binding signal did it give?
Its binding signal is 9.35 upbm affinity estimate (log intensity, higher = more binding, comparable within an allelic series).

With CTGGCTCC as the sequence, how does the binding signal read?
The binding signal was 9.34 upbm affinity estimate (log intensity, higher = more binding, comparable within an allelic series).

The sequences below were run against ALX3 (Homo sapiens, UniProt O95076 139-225) (assay: PBM; 200 nM protein, PBS). Conditions: dsDNA, one strand shown.
Chain of ALX3 (Homo sapiens, UniProt O95076 139-225) (O95076 139-225): as the sequence (O95076 139-225 N203Q) above, with Q65N counted along it

With CCCCCCCA as the sequence, how does the binding signal read?
The binding signal was 7.68 upbm affinity estimate (log intensity, higher = more binding, comparable within an allelic series).

CGTATTAC was tested. Which binding signal did it give?
The binding signal was 9.9 upbm affinity estimate (log intensity, higher = more binding, comparable within an allelic series).

With CCGGTTCC as the sequence, how does the binding signal read?
The binding signal was 7.63 upbm affinity estimate (log intensity, higher = more binding, comparable within an allelic series).

These sequences were tested against MSX2 (Homo sapiens, UniProt P35548 130-214, F161Y) (assay: PBM; 200 nM protein, PBS). Conditions: dsDNA, one strand shown.
Chain of MSX2 (Homo sapiens, UniProt P35548 130-214, F161Y) (P35548 130-214 F161Y): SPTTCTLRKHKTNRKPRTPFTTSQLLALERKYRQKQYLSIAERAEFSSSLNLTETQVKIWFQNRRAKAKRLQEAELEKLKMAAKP

For CCGCCGCA, which binding signal is on record?
Its binding signal is 9.59 upbm affinity estimate (log intensity, higher = more binding, comparable within an allelic series).

AAGTGTCA was tested. Which binding signal did it give?
Its binding signal is 10.5 upbm affinity estimate (log intensity, higher = more binding, comparable within an allelic series).

How did the binding signal turn out when CGCCACGC was run?
The binding signal was 9.31 upbm affinity estimate (log intensity, higher = more binding, comparable within an allelic series).

For CTGGCTCC, which binding signal is on record?
The binding signal was 9.4 upbm affinity estimate (log intensity, higher = more binding, comparable within an allelic series).

These sequences were tested against HOXA2 (Homo sapiens, UniProt O43364 129-215, Y150S) (assay: PBM; 200 nM protein, PBS). Conditions: dsDNA, one strand shown.
Chain of HOXA2 (Homo sapiens, UniProt O43364 129-215, Y150S) (O43364 129-215 Y150S): as the sequence (O43364 129-215 R185T) above, with Y22S, T57R counted along it

CCGCCGCA was tested. Which binding signal did it give?
The binding signal was 10.4 upbm affinity estimate (log intensity, higher = more binding, comparable within an allelic series).

How did the binding signal turn out when CCCCCCCA was run?
The binding signal was 10.2 upbm affinity estimate (log intensity, higher = more binding, comparable within an allelic series).

GACCGCCC was tested. Which binding signal did it give?
Its binding signal is 10.4 upbm affinity estimate (log intensity, higher = more binding, comparable within an allelic series).

For AATTTATG, which binding signal is on record?
The binding signal was 10.9 upbm affinity estimate (log intensity, higher = more binding, comparable within an allelic series).

Which binding signal does the source give for CGCCACGC here?
The binding signal was 10.3 upbm affinity estimate (log intensity, higher = more binding, comparable within an allelic series).

How did the binding signal turn out when CCGGTTCC was run?
The binding signal was 10.4 upbm affinity estimate (log intensity, higher = more binding, comparable within an allelic series).

CTGGCTCC was tested. Which binding signal did it give?
Its binding signal is 10.5 upbm affinity estimate (log intensity, higher = more binding, comparable within an allelic series).

How did the binding signal turn out when CCCCCACG was run?
Its binding signal is 10.4 upbm affinity estimate (log intensity, higher = more binding, comparable within an allelic series).
